According to the supplement of paper PMC10127200:
Counter-ions that a name gives are not always drawn.

Tests used:
Test in all cases: Euclidean distance of Cell Painting phenotypic profile (signed KS, 77 features) to DMSO centroid (dimensionless distance); 5 or 10 uM (library dependent); higher = stronger phenotypic change vs DMSO (phenoactivity)
Conditions in all cases: 48 h
786-O = test system: 786-O
Method in brief: (§1)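 Five cancer lines and a healthy fibroblast line received library compounds at 10 or 5 uM (library-dependent, 0.1% DMSO final) for 48 h. Stained cells were imaged confocally at 20X (9 fields/well). Harmony extracted 77 features, each scored as a signed Kolmogorov-Smirnov statistic against same-plate vehicle wells. Profiles were plate-position corrected, correlation-weighted and replicate-averaged at the top dose. Phenoactivity is the Euclidean distance from each profile to the median vehicle profile.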

A549 = test system: A549
Method in brief: as §1

DU145 = test system: DU145
Method in brief: as §1

FB = test system: FB
Method in brief: as §1

HEPG2 = test system: HEPG2
Method in brief: as §1

OVCAR4 = test system: OVCAR4
Method in brief: as §1

Row | Compound | Euclidean distance (786-O) | Euclidean distance (A549) | Euclidean distance (DU145) | Euclidean distance (FB) | Euclidean distance (HEPG2) | Euclidean distance (OVCAR4)
1 | Cc1ccc(-c2nc(N)nc3c2nnn3Cc2cccc(CO[C@H]3CCOC3)n2)o1 | 0.843 | 0.446 | 0.81 | 1.32 | 0.731 | 0.627
2 | COc1ccc(-c2nc(N3CCOCC3)c3sc(CN(C)c4ncc(C(=O)NO)cn4)cc3n2)cn1 | 3.46 | 4.27 | 4.25 | 3.52 | 4.2 | 3.25
3 | C[C@H]1CN(C[C@H](Cc2ccccc2)C(=O)NCC(=O)O)CC[C@@]1(C)c1cccc(O)c1 [Alvimopan dihydrate] | 0.875 | 0.429 | 1.89 | 0.594 | 0.342 | 0.96
4 | O=C1OC2(c3ccc(O)cc3Oc3cc(O)ccc32)c2ccccc21 [Fluorescein] | 0.775 | 0.447 | 0.83 | 0.881 | 1.12 | 1.27
5 | CC(=O)NCCCS(=O)(=O)O [Acamprosate Calcium] | 0.651 | 0.371 | 0.781 | 0.789 | 0.967 | 0.839
6 | CCCCS(=O)(=O)N[C@@H](Cc1ccc(OCCCCC2CCNCC2)cc1)C(=O)O [Tirofiban Hydrochloride] | 1 | 1.07 | 1.77 | 1.22 | 0.871 | 1.39
7 | NC(=O)N1c2ccccc2CC(=O)c2ccccc21 [Oxcarbazepine] | 2.18 | 1.39 | 1.26 | 1.19 | 1.13 | 1.57
8 | O=C(/C=C/C#Cc1cccc(NS(=O)(=O)c2ccccc2)c1)NO [Oxamflatin] | 3.39 | 3.01 | 2.81 | 4.53 | 2.79 | 3.64
9 | CC(=O)Nc1nc2c(Oc3cc(-c4ccc(C(F)(F)F)cc4)ncn3)cccc2s1 | 0.826 | 0.619 | 0.706 | 0.556 | 0.84 | 0.981
10 | O=C(O)CCC(=O)Nc1ccc(S(=O)(=O)Nc2nccs2)cc1 [Succinylsulfathiazole] | 0.988 | 0.655 | 0.789 | 1.1 | 1.01 | 2.02
11 | O=C(O)C1=CO[C@@H](O[C@@H]2O[C@H](CO)[C@@H](O)[C@H](O)[C@H]2O)[C@@H]2C(CO)=CC[C@H]12 [Geniposidic acid] | 0.817 | 0.758 | 0.684 | 0.819 | 0.985 | 0.756
12 | Cc1ccc(Nc2nccc(N(C)c3ccc4c(C)n(C)nc4c3)n2)cc1S(N)(=O)=O | 2.42 | 2.34 | 1.99 | 2.87 | 1.93 | 1.6
13 | NC(=O)NO [Hydroxyurea] | 1.25 | 0.771 | 1.13 | 0.703 | 0.79 | 1.18
14 | CN(C)c1ccc2nc3ccc(=[N+](C)C)cc-3sc2c1 [Methylene Blue] | 2.57 | 2.62 | 1.71 | 3.26 | 2.63 | 2.92
15 | C=CC(=O)Nc1cc(Nc2nccc(-c3cn(C4CC4)c4ccccc34)n2)c(OC)cc1N(C)CCN(C)C | 5.66 | 5.01 | 3.44 | 2.32 | 2.67 | 1.92
16 | OCC1=C[C@@H](O)[C@@H]2C=CO[C@@H](O[C@@H]3O[C@H](CO)[C@@H](O)[C@H](O)[C@H]3O)[C@H]12 [Aucubin] | 0.893 | 0.414 | 2.53 | 0.949 | 0.503 | 1.5
17 | O=C(O)c1cc(O)c(O)c(O)c1 [Gallic acid] | 1.13 | 0.673 | 0.909 | 1.31 | 0.825 | 0.935
18 | CC(=O)OC[C@H]1O[C@@H]([S-])[C@H](OC(C)=O)[C@@H](OC(C)=O)[C@@H]1OC(C)=O.CCP(CC)CC.[Au+] [Auranofin] | 5.67 | 4.89 | 6.36 | 6.74 | 3.39 | 5.08
19 | OC(CCN1CCCCC1)(c1ccccc1)C1CCCCC1 (stereo not drawn) [Trihexyphenidyl hydrochloride] | 1.04 | 1.1 | 0.794 | 0.849 | 1.17 | 2.16
20 | CC1CCc2c(N3CCC(O)CC3)c(F)cc3c(=O)c(C(=O)O)cn1c23 (stereo not drawn) [Nadifloxacin] | 1.05 | 0.818 | 0.896 | 1.14 | 0.855 | 0.748
21 | O=C(CCCCCCC(=O)NO)NO [Suberohydroxamic acid] | 1.22 | 1.22 | 1.18 | 2.06 | 1.84 | 1.28
22 | C#Cc1cccc(Nc2ncnc3cc(OCCOC)c(OCCOC)cc23)c1 [Erlotinib HCl (OSI-744)] | 1.55 | 1.87 | 1.94 | 1.57 | 0.884 | 2.37
23 | COc1cc(C2Oc3cc([C@H]4Oc5cc(O)cc(O)c5C(=O)[C@@H]4O)ccc3OC2CO)ccc1O (stereo partly drawn) [Silibinin] | 0.696 | 1.28 | 0.646 | 0.713 | 0.547 | 0.847
24 | CN[C@@H]1[C@@H](O)[C@@H](O[C@@H]2[C@@H](O)[C@H](O[C@H]3OC(CN)=CC[C@H]3N)[C@@H](N)C[C@H]2N)OC[C@]1(C)O [Sisomicin sulfate] | 1.2 | 1.53 | 0.985 | 0.996 | 0.672 | 1.05

Row | Compound | Euclidean distance (786-O) | Euclidean distance (A549) | Euclidean distance (DU145) | Euclidean distance (FB) | Euclidean distance (HEPG2) | Euclidean distance (OVCAR4)
25 | O=c1cc(N2CCOCC2)oc2c(-c3ccccc3)cccc12 | 1.73 | 1.09 | 1.16 | 1.79 | 1.66 | 2.16
26 | Cc1cn([C@H]2O[C@@H](CO)[C@H](O)[C@H]2F)c(=O)[nH]c1=O [Clevudine] | 1.08 | 0.649 | 1.79 | 0.837 | 0.504 | 1.03
27 | Cc1ccc(/C=C2/C(=O)C3(C)CCC2C3(C)C)cc1 (stereo not drawn) [4-Methylbenzylidene camphor] | 1.01 | 1.2 | 0.926 | 0.895 | 0.613 | 1.22
28 | CC1(C)S[C@@H]2[C@H](NC(=O)[C@H](N)c3ccccc3)C(=O)N2[C@H]1C(=O)OCOC(=O)[C@@H]1N2C(=O)C[C@H]2S(=O)(=O)C1(C)C [Sultamicillin Tosylate] | 1.06 | 1.18 | 0.926 | 1.01 | 0.775 | 0.992
29 | CN1CCN2c3ccccc3Cc3ccccc3C2C1 (stereo not drawn) [Mianserin HCl] | 2.29 | 2.41 | 0.876 | 2.86 | 1.34 | 2.29
30 | NCCCC[C@H](NC(=O)[C@@H]1CCCN1C(=O)[C@@H]1CSSC[C@H](NC(=O)CNC(=O)CNC(=O)CN)C(=O)N[C@@H](Cc2ccc(O)cc2)C(=O)N[C@@H](Cc2ccccc2)C(=O)N[C@@H](CCC(N)=O)C(=O)N[C@@H](CC(N)=O)C(=O)N1)C(=O)NCC(N)=O [Terlipressin Acetate] | 1.69 | 0.833 | 1.36 | 0.976 | 0.531 | 1.15
31 | CN(C)CCOC(c1ccccc1)c1ccccc1.Cn1c(=O)c2[nH]c(Cl)nc2n(C)c1=O [Dimenhydrinate] | 0.947 | 1 | 1.72 | 1.28 | 0.581 | 0.863
32 | C[C@]12C=CC(=O)C=C1CC[C@@H]1[C@@H]2[C@@H](O)C[C@@]2(C)[C@H]1CC[C@]2(O)C(=O)CO [Prednisolone] | 1.51 | 2.15 | 2.31 | 1.67 | 2.12 | 2.19
33 | COc1cc2c(N3CCN(C(=O)Nc4ccc(OC(C)C)cc4)CC3)ncnc2cc1OCCCN1CCCCC1 [Tandutinib (MLN518)] | 0.691 | 1.73 | 1.35 | 2.68 | 1.52 | 1.12
34 | Nc1nc2n[nH]nc2c(=O)[nH]1 [Azaguanine-8] | 1.55 | 0.834 | 0.699 | 1.27 | 1.17 | 0.737
35 | Nc1nc(OCc2ccccc2)c2nc[nH]c2n1 [O6-Benzylguanine] | 1.02 | 0.825 | 0.926 | 1.41 | 0.548 | 0.833
36 | Cc1nc2ccc(-n3ncc(C(=O)c4cc5ccccc5[nH]4)c3N)cc2[nH]1 | 2.53 | 2.28 | 1.14 | 3.31 | 1.73 | 1.67
37 | COc1ccc(C2C(=O)c3ccccc3C2=O)cc1 [Anisindione] | 0.89 | 0.546 | 1.76 | 1.61 | 0.828 | 0.667
38 | Nc1ncccc1-c1nc2ccc(-c3ccccc3)nc2n1-c1ccc(C2(N)CCC2)cc1 [Miransertib (ARQ 092) HCl] | 4.75 | 4.1 | 2.87 | 4.17 | 4.52 | 3.46
39 | CCN(CC)CC#CCOC(=O)C(O)(c1ccccc1)C1CCCCC1 (stereo not drawn) [Oxybutynin] | 0.749 | 0.615 | 1.19 | 0.788 | 1.25 | 0.913
40 | CCC(=O)O[C@@H](O[P@](=O)(CCCCc1ccccc1)CC(=O)N1C[C@H](C2CCCCC2)C[C@H]1C(=O)O)C(C)C [Fosinopril Sodium] | 1.19 | 0.719 | 1.62 | 0.746 | 0.444 | 1.23
41 | CC(C)Cc1ccc(C(C)C(=O)O)cc1 (stereo not drawn) [Ibuprofen Lysine] | 1.27 | 0.944 | 1.68 | 0.93 | 1.17 | 1.07
42 | Cc1cc(C(C)(C)C)c(O)c(C)c1CC1=NCCN1 [Oxymetazoline HCl] | 1.3 | 0.82 | 0.75 | 1.1 | 1.88 | 0.83
43 | COc1cc(Nc2ncc(F)c(Nc3ccc4c(n3)NC(=O)C(C)(C)O4)n2)cc(OC)c1OC [R406 (free base)] | 2.36 | 3.53 | 3.18 | 2.76 | 1.99 | 2.41
44 | Cc1cccc(-c2nn3c(c2-c2ccnc4ccc(C(N)=O)cc24)CCC3)n1 | 1.39 | 1.06 | 0.926 | 1.47 | 1.04 | 1.18
45 | C=CCc1ccccc1OCC(O)CNC(C)C (stereo not drawn) [Alprenolol hydrochloride] | 0.84 | 0.761 | 1.36 | 1.77 | 0.91 | 1.07
46 | C[C@@H]1C[C@H]2[C@@H]3C[C@H](F)C4=CC(=O)C=C[C@]4(C)[C@@]3(F)[C@@H](O)C[C@]2(C)[C@@]1(O)C(=O)CO [Flumethasone] | 1.24 | 2.47 | 2.17 | 2.26 | 0.627 | 1.97
47 | O=C(O)CCNC(=O)c1ccccc1 [Betamipron] | 0.807 | 1.17 | 1.01 | 0.869 | 0.988 | 1.34
48 | Cc1cc(Nc2cc(N3CCN(C)CC3)nc(Sc3ccc(NC(=O)C4CC4)cc3)n2)n[nH]1 [VX-680 (Tozasertib. MK-0457)] | 2.67 | 3.95 | 3.26 | 3.01 | 1.92 | 2.98
